This note sets out measurements from PubChem BioAssay AID434927 (Sanford-Burnham Center for Chemical Genomics, 2010).

Each structure is given as a SMILES string. Values without a mark were called inactive. Calls of active or inactive are those of the source.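 Rule for the calls: active = inhibition above about 23% in any of six single-dose repeats (limit read from the data); inactive = the rest.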

As a reminder, the inhibition is the change of the read-out against control, counted positive when it falls.

The target of this test is Intestinal-type alkaline phosphatase (Homo sapiens) (UniProt P09923). As to the kind of experiment: suppression of intestinal alkaline phosphatase activity – biochemical, luminescence, single concentration, uHTS hits, confirmation (AID 434927).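 Note: plate controls were DMSO wells with enzyme for no effect and wells lacking enzyme for full effect.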 As to conditions: purified human IAP, CDP-Star luminescence, 30 min; at 8.3 µM; hits give high values.
Intestinal-type alkaline phosphatase (Homo sapiens), sequence (P09923 whole entry, looked up): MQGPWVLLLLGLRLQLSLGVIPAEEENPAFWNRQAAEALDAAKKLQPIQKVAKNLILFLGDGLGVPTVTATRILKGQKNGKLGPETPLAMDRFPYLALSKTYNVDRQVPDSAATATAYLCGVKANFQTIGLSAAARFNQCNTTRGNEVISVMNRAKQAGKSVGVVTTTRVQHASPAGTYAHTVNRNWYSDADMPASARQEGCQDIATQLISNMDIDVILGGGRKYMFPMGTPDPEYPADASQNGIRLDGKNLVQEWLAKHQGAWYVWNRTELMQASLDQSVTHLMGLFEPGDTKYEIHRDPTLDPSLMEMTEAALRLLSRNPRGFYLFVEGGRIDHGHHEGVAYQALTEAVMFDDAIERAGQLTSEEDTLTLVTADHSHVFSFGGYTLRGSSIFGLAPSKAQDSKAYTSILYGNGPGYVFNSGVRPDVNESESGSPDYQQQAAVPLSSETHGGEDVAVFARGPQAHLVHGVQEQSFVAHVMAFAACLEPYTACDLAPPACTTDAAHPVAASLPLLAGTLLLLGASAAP
`CC1=NN(c2nc3ccccc3[nH]2)C(=O)/C1=C/N(C)C`: the inhibition is -57%.

Turning to `O=C(NNC(=S)NC(=O)c1ccccc1)c1cccnc1`, the inhibition was -320%.

Turning to `Cc1cc(NC(=O)c2ccc(N3C(=O)C4C5C=CC(C5)C4C3=O)cc2)no1` (centres undefined), the inhibition is -161%.

Regarding `CCC(C)(C)C1CCc2[nH]nc(C(=O)N/N=C(\C)c3ccco3)c2C1` (centres undefined), the inhibition was 62.7% (active).

Consider `COc1cc(/C=C/C(=O)OCC(=O)NC(=O)NC2CCCCC2)ccc1OC(F)F`, for which the inhibition is 78.7% (active).

With `CCOC(=O)c1c(NC(=O)Cn2cc([N+](=O)[O-])cn2)sc2c1CCC2`, the inhibition is -90.5%.

Turning to `Cc1cccc(SCc2noc(C(=O)NCC3CCCO3)c2C(=O)O)c1` (centres undefined), the inhibition is -213%.

In the case of `Cc1ccc(O)c(-c2cc(C(=O)NCc3ccc4c(c3)OCO4)[nH]n2)c1`, the inhibition was 19.7% (active).

For `CC(NC(=S)NC1CCC(C(C)(C)C)CC1)c1ccccc1` (centres undefined), the inhibition was -111%.

As to `O=C(Cc1ccc(Cl)c(Cl)c1)NNC(=S)NCC1CCCO1` (centres undefined), the inhibition is -97.6%.

As to `CC(C)(C)NC(=O)C(=O)NNC(=O)COc1ccccc1`, the inhibition was 39% (active).

As for `O=C(/C=C/c1ccc(O)cc1)c1ccc(NC2=C(N3CCCCC3)C(=O)c3ccccc3C2=O)cc1`, the inhibition was -0.00319%.

Turning to `COc1ccc(CN2CCC(n3nccc3NC(=O)CCCc3ccccc3)CC2)cc1C`, the inhibition was -127%.

As to `COc1ccc(NC(=O)CCN2CCN(S(=O)(=O)c3cc(Cl)ccc3OC)CC2)cc1`, the inhibition was 35.6% (active).

Turning to `CCn1nc(C)c(CN2CCC(C(=O)Nc3cccc(-c4cccc(F)c4)c3)CC2)c1C`, the inhibition is 50.7% (active).

Turning to `O=C(/C=C/c1ccccc1O)c1ccco1`, the inhibition is -104%.

`C/C(=N/NC(=O)c1ccc(Cn2cccn2)o1)c1cccc(NC(=O)c2ccncc2)c1`: the inhibition was -101%.

Turning to `Cc1cc(C)cc(OCC(=O)NNC(=O)c2cc(C)[nH]n2)c1`, the inhibition is -94.6%.

Regarding `COc1cc(/C=C2\SC(=S)N(N(C)c3ccccc3)C2=O)ccc1O`, the inhibition is 60.4% (active).

Consider `O=C(NNC(=S)NC(=O)c1ccccc1[N+](=O)[O-])c1ccccc1O`, for which the inhibition was 27.4% (active).

With `COc1cc(CN2CCC(n3nccc3NC(=O)CCCc3ccccc3)CC2)ccc1F`, the inhibition was 40.7% (active).

With `O=C(COc1ccc2ccccc2c1Br)N1CCCCC1`, the inhibition is -50.2%.

With `O=C(CCN1C(=O)/C(=C/c2ccccc2Cl)SC1=S)NNC(=O)c1ccccc1O`, the inhibition was 62.3% (active).

With `CC1C(=O)NN=C1C(=O)N/N=C\c1ccc(O)cc1O` (centres undefined), the inhibition was -78.7%.

Turning to `Cc1ccc(S(=O)(=O)NCCC(=O)NNC(=O)COc2ccc(Br)cc2)cc1C`, the inhibition is 41% (active).

Regarding `CCN(CC)c1ccc(/C=N/NC(=O)c2nnn(-c3nonc3N)c2C(C)C)c(O)c1`, the inhibition was 32.4% (active).

`CCOc1ccc(NC(=O)CSc2nncn2C)cc1`: the inhibition was -83.5%.

For the compound `CN1CCN(CCNC(=O)Cn2c(=O)c3cccn3c3ccc(F)cc32)CC1`, the inhibition was 35.4% (active).

For `COc1cc(NC(=O)NCC2CCN(Cc3ccccc3Cl)CC2)cc(OC)c1OC`, the inhibition is -142%.

As to `COc1ccc(C2=NN(C3=NN=C(N)Cc4ncnn43)C(O)(C(F)(F)F)C2)cc1` (centres undefined), the inhibition was 42% (active).

As to `Cc1cccc(NS(=O)(=O)c2cccc(C(=O)NNC(=O)c3ccccc3O)c2)c1`, the inhibition was 29.2% (active).

Regarding `COc1cccc(/C=N\NC(=O)C2=NNC(=O)C2C)c1O` (centres undefined), the inhibition is 34.8% (active).

For `C=CCN1C(=O)C2(NNc3ccccc3O2)c2ccccc21` (centres undefined), the inhibition is -92.8%.

For `Cc1cc(C(=O)NC2CC(C)(C)Cc3c2cnn3-c2ccccc2)n[nH]1` (centres undefined), the inhibition was 62.1% (active).
